Measured values reported in PubChem BioAssay (Tox21).
Records with an inconclusive call do not appear. The source holds several records for some structures; these can differ, active in one and inactive in another. The source made the active and inactive calls. Unless noted, the call rests on the fitted dose curve; in most records, active means well fitted curve in the direction sought with a large enough effect in the repeat runs; inconclusive means weak or mixed curves; inactive means no such curve, though single readings can be large; an effect the other way counts as inactive or inconclusive.

How the values were obtained:
[1] = qHTS assay to identify small molecule antagonists of the androgen receptor (AR) signaling pathway using the MDA cell line in the presence of 0.5 nM R1881 - cell viability counter screen (AID 1259242); further: nearly all actives have a fitted effect of over 45% in size; further: potency means the concentration at half of the fitted maximal effect
Outline: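 R1881 at 0.5 nM final stimulated MDA-kb2 cells during 16 hr compound treatment at 37C. Cytotoxicity read: CellTiter-Fluor fluorescence after 30 min.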

[2] = qHTS assay to identify small molecule HDAC inhibitors - cell viability counter screen (AID 1259365); further: series mostly up to about 92 µM; nearly all actives have a fitted effect of over 50% in size
Outline: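 Wild-type HCT-116 cells, 1,500/well, cultured overnight, then compound-treated 2 h at 37 C. Viability measured as ATP luminescence with CellTiter-Glo after 30 min at room temperature.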

[3] = qHTS assay to identify small molecule agonists of the sonic hedgehog signaling (Shh) pathway - cell viability counter screen (AID 1259366); further: nearly all actives have a fitted effect of over 50% in size; further: potency means the concentration at half of the fitted maximal effect
Outline: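 NIH/3T3-derived Gli1-Luc reporter cells, 2,000 per well, received compound after 4 h and were treated about 23 h at 37C. Viability measured in the same wells by CellTiter-Fluor fluorescence after 1 h.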

[4] = qHTS assay to identify small molecule antagonists of the sonic hedgehog signaling (Shh) pathway - cell viability counter screen (AID 1259367); further: nearly all actives have a fitted effect of over 55% in size; further: potency means the concentration at half of the fitted maximal effect
Outline: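 NIH/3T3-derived Gli1-Luc reporter cells (2,000 per well) rested 4 hr at 37 C, then received DMSO compounds plus conditioned medium. After 23 hr of treatment, CellTiter-Fluor was added for 1 hr at 37C and fluorescence read.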

[5] = qHTS assay to identify small molecule agonists of the sonic hedgehog signaling (Shh) pathway (AID 1259368; calls by dose curve;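 further: NIH/3T3-derived 3T3Gli1-Luc cells carrying a stable Gli1-driven firefly luciferase reporter; series mostly up to about 92 µM; nearly all actives have a fitted effect of over 15% in size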)
Outline: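 Mouse fibroblast (NIH/3T3) reporter cells with stably integrated Gli1-Luc were treated 24 hr with compound; firefly luciferase luminescence served as the read-out.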

[6] = qHTS assay to identify small molecule phospholipidosis (PLD) inducers (AID 1259344; active means well fitted curve in the direction sought with a large enough effect; an effect the other way counts as inactive or inconclusive; further: potency means the concentration at half of the fitted maximal effect)
Outline: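 HepG2 cells on collagen I, attached 4 h at 37 C, were co-treated with compound and LipidTOX Red dye for 24 h at 37 C, then fixed with paraformaldehyde plus Hoechst 33342 and imaged by high-content microscopy for phospholipid accumulation.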

[7] = qHTS assay to identify small molecule HDAC inhibitors (AID 1259364);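 further: wild-type HCT-116 cells with endogenous class I/II HDAC activity; top concentration of the series differs between compounds; nearly all actives have a fitted effect of over 45% in size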
Outline: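 Relative class I and II HDAC activity is taken from the luminogenic signal in HCT-116 cells, with compound exposure 2 hr and reagent development 30 min at room temperature.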

[8] = biological target: Estrogen receptor (Homo sapiens) (UniProt P03372); test: qHTS assay to identify small molecule antagonists of the estrogen receptor alpha (ER-alpha) signaling pathway using the BG1 cell line in the presence of 0.1 nM 17-beta-estradiol (AID 1259244); further: nearly all actives have a fitted effect of over 50% in size
Estrogen receptor (Homo sapiens), sequence (P03372 whole entry, looked up): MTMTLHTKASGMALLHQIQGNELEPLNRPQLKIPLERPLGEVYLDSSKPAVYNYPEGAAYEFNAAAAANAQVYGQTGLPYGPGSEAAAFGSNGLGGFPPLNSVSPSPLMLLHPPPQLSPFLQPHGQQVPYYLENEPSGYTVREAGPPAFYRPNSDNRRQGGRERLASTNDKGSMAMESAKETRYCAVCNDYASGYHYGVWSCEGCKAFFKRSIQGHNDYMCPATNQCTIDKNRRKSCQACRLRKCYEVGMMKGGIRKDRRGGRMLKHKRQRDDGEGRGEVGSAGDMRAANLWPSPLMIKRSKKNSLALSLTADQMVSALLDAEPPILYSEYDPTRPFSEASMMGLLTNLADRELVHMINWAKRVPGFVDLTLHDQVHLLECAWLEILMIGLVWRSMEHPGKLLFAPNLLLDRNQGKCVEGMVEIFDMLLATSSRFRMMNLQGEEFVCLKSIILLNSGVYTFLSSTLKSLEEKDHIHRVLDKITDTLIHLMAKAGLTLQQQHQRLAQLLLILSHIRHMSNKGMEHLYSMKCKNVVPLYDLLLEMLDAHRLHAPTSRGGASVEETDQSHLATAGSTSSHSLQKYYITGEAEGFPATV
Outline: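 VM7Luc4E2; 4xERE-luciferase; 0.1 nM E2 final; 22 h co-incubation, 37C; ONE-Glo luminescence after 30 min at room temperature.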
On the % scale 0 is the no-effect control and ±100 the full control effect.

Nc1ccccc1S(=O)(=O)O
inactive: Potency [1] | outcome [2] | Potency [3] | Potency [4] | outcome [5]

COc1ccc(CCN(C)CCCC(C#N)(c2cc(OC)c(OC)c(OC)c2)C(C)C)cc1OC (configuration not stated)
active: Potency [6] 5.62 µM
inactive: Potency [1] | Potency [7] | outcome [2] | outcome [5]

CC(C)(C)NCCNC(C)(C)C
inactive: Potency [1] | outcome [8] | Potency [7] | outcome [2] | Potency [4] | outcome [5]

C[N+](C)(C)CC(O)CC(=O)[O-] (configuration not stated)
inactive: Potency [1] | Potency [6] | Potency [7] | outcome [2] | Potency [3] | Potency [4] | outcome [5]

COc1nc(N)nc2c1ncn2[C@@H]1O[C@H](CO)[C@@H](O)[C@@H]1O
inactive: Potency [1] | Potency [6] | Potency [7] | outcome [2] | Potency [4] | outcome [5]

CCC=O
inactive: Potency [1] | outcome [8] | Potency [7] | outcome [2] | Potency [3] | Potency [4] | outcome [5]

N[C@H](C(=O)O)c1ccc(O)cc1
inactive: viability change, negative = cytotoxic [1] 0.442% [at 19 µM] | activity change, negative = inhibition [8] 12.1% [at 19 µM] | Potency [6] | activity change, negative = inhibition [7] -0.75% [at 19 µM] | activity change, negative = cytotoxicity [2] -1.63% [at 19 µM] | viability change, negative = cytotoxic [3] -2.17% [at 19 µM] | Potency [4] | activity change [5] -0.267% [at 18.9 µM]

CN(C(=O)c1c(O)c2ccccc2n(C)c1=O)c1ccccc1
inactive: Potency [1] | Potency [6] | Potency [7] | outcome [2] | Potency [3] | Potency [4] | outcome [5]

CCCCCCCCCCCC
inactive: Potency [1] | Potency [7] | outcome [2] | Potency [4] | outcome [5]

O=C(CCCN1CCN(c2ccccn2)CC1)c1ccc(F)cc1
inactive: Potency [1] | Potency [6] | outcome [2] | Potency [3] | Potency [4] | outcome [5]

CC(=O)OCC(=O)[C@@]1(O)CCC2C3CCC4=CC(=O)CC[C@]4(C)C3[C@@H](O)C[C@@]21C (some centres not stated)
inactive: Potency [1] | Potency [6] | Potency [7] | outcome [2] | Potency [3] | Potency [4] | outcome [5]

Cc1ccc(C#N)cc1
inactive: Potency [1] | outcome [8] | Potency [7] | outcome [2] | Potency [3] | Potency [4] | outcome [5]

CC(C)CCCC(C)N (configuration not stated)
inactive: Potency [1] | outcome [8] | Potency [6] | Potency [7] | outcome [2] | Potency [4] | outcome [5]

NS(=O)(=O)c1cc(C(=O)O)cc(N2CCCC2)c1Oc1ccccc1
inactive: Potency [1] | outcome [8] | Potency [6] | outcome [2] | Potency [3] | Potency [4] | outcome [5]

Oc1ccc(C2CNCCc3c2cc(O)c(O)c3Cl)cc1 (configuration not stated)
inactive: Potency [1] | Potency [6] | Potency [7] | outcome [2] | Potency [4] | outcome [5]

Cn1cc(S(C)=O)c(=O)c2ccc(F)cc21 (configuration not stated)
inactive: Potency [1] | outcome [8] | Potency [6] | Potency [7] | outcome [2] | Potency [3] | Potency [4] | outcome [5]

CC(C[N+](C)(C)C)OC(N)=O (configuration not stated)
inactive: Potency [1] | outcome [8] | Potency [6] | Potency [7] | outcome [2] | Potency [3] | Potency [4] | outcome [5]

C1CN(CCOCCN2CCOCC2)CCO1
inactive: Potency [1] | outcome [8] | Potency [7] | outcome [2] | Potency [3] | Potency [4] | outcome [5]

C[C@@H]1CCN(C(=O)[C@H](CCCN=C(N)N)NS(=O)(=O)c2cccc3c2NC[C@H](C)C3)[C@@H](C(=O)O)C1
inactive: Potency [1] | outcome [8] | Potency [6] | outcome [2] | Potency [3] | Potency [4] | outcome [5]

CN(C)CCCN1c2ccccc2CCc2ccc(Cl)cc21
active: Potency [1] 48.6 µM | Potency [3] 30.6 µM
48.6 µM (active) and inactive: Potency [4]
inactive: Potency [7] | outcome [2] | outcome [5]

CCCCCCCCCCCCCC=O
inactive: viability change, negative = cytotoxic [1] -0.255% [at 8.39 µM] | activity change, negative = inhibition [8] 5.09% [at 8.39 µM] | activity change, negative = cytotoxicity [2] 1.26% [at 8.39 µM] | viability change, negative = cytotoxic [3] 5.21% [at 8.39 µM] | viability change, negative = cytotoxic [4] 0.0972% [at 8.39 µM] | activity change [5] -0.008% [at 8.39 µM]

OCCCC1CCCCC1
inactive: Potency [1] | outcome [8] | Potency [7] | outcome [2] | Potency [3] | Potency [4] | outcome [5]

COc1cc(C(=O)N2CCCCCCC2)cc(OC)c1OC
inactive: Potency [1] | outcome [8] | Potency [6] | Potency [7] | outcome [2] | Potency [3] | Potency [4] | outcome [5]

C=CCCCCCCCCC=O
inactive: Potency [1] | outcome [8] | Potency [7] | outcome [2] | Potency [3] | Potency [4] | outcome [5]

Cc1ccc(Cl)cc1Cl
inactive: Potency [1] | outcome [8] | Potency [7] | outcome [2] | Potency [3] | Potency [4] | outcome [5]

Cn1c(N)c(N=O)c(=O)n(C)c1=O
inactive: Potency [1] | Potency [7] | outcome [2] | Potency [3] | Potency [4] | outcome [5]

CCCCC/C=C\CCC=O
inactive: Potency [1] | outcome [8] | Potency [7] | outcome [2] | Potency [3] | Potency [4] | outcome [5]

NC(=O)Nc1ccccc1
inactive: Potency [1] | outcome [8] | Potency [7] | outcome [2] | Potency [3] | Potency [4] | outcome [5]

Cc1cc(O)cc2c1O[C@](C)(CCC[C@H](C)CCC[C@H](C)CCCC(C)C)CC2
inactive: Potency [1] | outcome [8] | Potency [6] | Potency [7] | outcome [2] | Potency [3] | Potency [4] | outcome [5]

Nc1ccc(S(=O)(=O)Nc2ccnn2-c2ccccc2)cc1
inactive: viability change, negative = cytotoxic [1] 0.287% [at 19 µM] | activity change, negative = inhibition [8] 0.724% [at 19 µM] | Potency [6] | activity change, negative = cytotoxicity [2] 2.68% [at 19 µM] | Potency [4] | activity change [5] -1.14% [at 18.9 µM]

O=Cc1cccc([N+](=O)[O-])c1
inactive: Potency [1] | outcome [8] | outcome [2] | Potency [4] | outcome [5]

CCCCCCOC(=O)CCCCC(=O)OCCCCCC
inactive: Potency [1] | outcome [8] | outcome [2] | Potency [3] | Potency [4] | outcome [5]
